# Source: PubChem (several laboratories)
# Most compounds without a hit are left out; they make up all but 2.2% or so of the library.
# IEC-6 tox – counter-screen for KLF5 inhibitors: cytotoxicity in IEC-6 cells | IEC-6 cytotoxicity, luminescence viability | inhibition, % at 5 µM | 290,000 tested, 0.78% active; in the data active means inhibition above about 22%;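 further: 0% = plate median of test compound wells and 100% = cytotoxic reference compound wells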
# aSyn 5UTR inh – 5' untranslated region of α-synuclein, MLPCN primary screen | alpha-synuclein 5'UTR reporter, inhibitor activity | inhibition, % (tested at 7.5 µM) | 300,000 tested, 0.82% active | AID 1813; in the data active means inhibition above about 60%; inconclusive means no clear call, values can overlap the other calls;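 further: H4 neuroglioblastoma cells stably carrying SNCA 5'UTR luciferase fusion; 0% = DMSO wells and 100% = positive control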
# BaF3 tox – reduces parental Ba/F3 cell viability, JAK2V617F counter-screen; CellTiter-Glo ATP luminescence; inhibition, % at 5.6 µM; 220,000 tested, 1.1% active; AID 1486;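 active means inhibition above a per-campaign cutoff, the mean inhibition of all tested compounds plus 3 SD, cut at about 27% in these data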;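 further: 0% = DMSO wells and 100% = JAK Inhibitor I control wells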
# Ba/F3 V617F tox – reduce viability of Ba/F3 cells dependent on JAK2V617F | Ba/F3 EpoR-JAK2V617F viability, ATP luminescence | inhibition, % at 5.6 µM | 220,000 tested, 1.1% active;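 active means inhibition above the campaign mean plus 3 SD over all tested compounds, cut at about 24% in these data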;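 further: cytokine-independent growth of Ba/F3 cells driven by EpoR plus mutant JAK2; 0% = DMSO-treated cells and 100% = JAK inhibitor I control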
# APP 5UTR inh – APP translation inhibition. AID 1285. 190,000 tested, 0.82% active. SH-SY5Y APP 5'UTR-luciferase reporter, luminescence. inhibition, % at 2 µM;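 active means inhibition above a set limit, derived from the sample mean plus 3 SD, cut at about 45% in these data; inconclusive means one replicate passes the limit while the other fails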
# KLF5 inhibitor – kruppel-like factor 5 inhibition; inhibition, % at 5 µM; AID 1700; DLD-1 KLF5 promoter-luciferase reporter, luminescence; 290,000 tested, 0.23% active;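 active means inhibition above a per-plate limit of that plate's mean compound inhibition plus 3 SD, cut at about 60% in these data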;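 further: 0% = DMSO wells and 100% = LY294002 at 200 µM; higher means less KLF5 promoter-driven luciferase light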
# Numbers without * were called inactive; ? = inconclusive; / = not tested or not shown; ! = repeats disagree.
SMILES,IEC-6 tox,aSyn 5UTR inh,BaF3 tox,Ba/F3 V617F tox,APP 5UTR inh,KLF5 inhibitor
Cc1cccnc1-n1c(-c2ccccc2)nc2ccccc2c1=O,-3.0,-1.0,6.2,0.8,2.5,-41.0
Fc1ccc(C(OCCN2CCN(CCCc3ccccc3)CC2)c2ccc(F)cc2)cc1,/,105.9*,/,/,/,/
CC1=CC(=C2C(=O)NC(=S)NC2=O)C=C(C(F)(F)F)N1CCc1ccccc1,-3.5,1.5,8.2,-0.9,92.4*,-36.5
CC(=O)C1C2c3ccccc3O[C@@]1(C)N=c1s/c(=C/c3ccoc3)c(=O)n12 (stereo partly drawn),-1.0,-2.2,3.8,-1.1,6.0,2.9
CC1(C)CC(n2[nH]c(=O)c3c2NC(=O)CSC3c2ccccc2)CCO1 (stereo not drawn),-1.3,23.4,0.5,2.9,1.4,-20.2
Cc1ccc(-n2c(O)c(C=Nc3ccccc3N)c(=O)[nH]c2=O)cc1C,4.5,-15.8,4.1,1.1,-135.2,-51.3
C[C@H]1O[C@@H](O[C@H]2[C@@H](O)C[C@H](O[C@H]3[C@@H](O)C[C@H](O[C@H]4CC[C@@]5(C)[C@H](CC[C@@H]6[C@@H]5CC[C@]5(C)[C@@H](C7=CC(=O)OC7)CC[C@]65O)C4)O[C@@H]3C)O[C@@H]2C)C[C@H](O)[C@@H]1O,4.9,/,5.7,-0.6,94.4*,100.0*
Cn1cccc1CN1CCN(C(=O)COc2ccccc2)CC1,-6.2,-9.9,0.8,-4.0,-11.5,-13.7
CCOc1cccc(=NC2CCCCC2)c2c(C)n(C)c(C)c12,3.1,30.5,64.7*,72.8*,/,-10.9
O=Cc1cn(Cc2ccc(F)cc2)c2ccccc12,-2.4,70.7*,3.2,0.0,5.6,-22.8
CCN(CC)C(=O)c1ccc(NC(=O)Nc2ccccc2F)cc1,28.2*,?,43.0*,43.3*,-121.3,35.1
OC1(c2ccc(F)cc2)CC2CCC(C1)N2Cc1nnnn1C1CCCCC1 (stereo not drawn),2.9,-8.2,0.0,-3.3,5.7,-24.3
Cc1ccnc(-n2c(C)nc3ccccc3c2=O)c1,8.3,-16.3,6.8,1.8,-35.3,-37.1
C[C@H]1O[C@@H](OC2CC[C@]3(C=O)[C@H]4CC[C@]5(C)[C@@H](C6=CC(=O)OC6)CC[C@]5(O)[C@@H]4CC[C@]3(O)C2)CC2OC(C)(C)OC21 (stereo partly drawn),-4.6,95.7*,/,/,/,109.8*
OCC[n+]1c2ccccc2nc2ccc(N3CCOCC3)cc21,8.4,32.6,31.1*,18.9,/,-12.1
C=CCn1c(O)c(C=Nc2ccc(F)cc2)c(=O)[nH]c1=O,-0.5,8.7,/,/,/,0.6
O=C(C(Cc1ccccc1)NS(=O)(=O)c1ccc(F)cc1)N1CCC2(CC1)OCCO2 (stereo not drawn),10.9,18.1,4.2,3.9,2.7,-7.3
Cn1nc(-c2ccc(OCC(=O)N3CCN(Cc4ccccc4)CC3)cc2)c2ccccc2c1=O,4.9,0.7,38.8*!,1.1,-16.7,-45.9
Cc1ccc(-c2nc3ccccc3c(=O)n2-c2ncccc2C)cc1,4.6,24.3,95.5*,2.3,19.8,-17.4
CC1(C)OC(c2ccccc2)=C/C(=C/C=C2C(=O)NC(=S)NC2=O)O1,-7.2,15.9,42.4*,-2.2,-10.9,1.4
C/C=C(\C)C(=O)OC1C(C)=C2C(C1OC(=O)CCCCC)C(C)(OC(C)=O)CC(OC(=O)CCC)C1(O)C2OC(=O)C1(C)O (stereo not drawn),/,108.1*,/,/,/,/
CCOC(=O)C1=C(N)OC2=C(C(=O)CCC2)[C@]12C(=O)N(CC(N)=O)c1ccccc12,5.5,-4.3,-1.7,0.0,/,14.0
O=Cc1cn(Cc2ccc([N+](=O)[O-])cc2)c2ccccc12,-0.4,72.5*,0.5,-0.2,15.4,0.5
O=C(NC1(C(F)(F)F)Oc2ccccc2O1)N1CCC2(CC1)OCCO2,2.9,-15.3,3.6,7.7,13.6,-5.9
O=c1[nH]c(=O)n(-c2ccc(F)cc2)c(O)c1C=Nc1ccccc1N1CCCC1,-1.5,-0.6,38.4*,5.1,-1.5,1.1
Cc1cc(C)cc(N2C(=O)NC(=O)/C(=C\C=C\c3ccco3)C2=O)c1,-5.7,-116.3,5.1,0.8,46.5*,-17.1
COc1cc2c(cc1OC)-c1c(OC)c(OC)c(OC)c3ccnc(c13)C2=O,14.8,103.6*,10.1,9.7,25.8,10.9
CC1=CC(=C2C(=O)NC(=S)NC2=O)C=C(C(F)(F)F)N1Cc1ccccc1,9.3,113.4*,13.7,5.2,90.4*,25.1
